# The full ranking holds about 25,000 sequences; the median of “ln(normalized median fluorescence intensity)” is about 9.3, and the highest 2% start at about 10. This excerpt belongs to a sample that is enriched for the highest values.
# Tested on: PF3D7_0420300 AP2 domain 1 (GST-tagged)
# Test: gcPBM binding intensity (ln(normalized median fluorescence intensity)); higher = stronger DNA binding
# How it was run: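 Plasmodium falciparum DNA-binding domains carrying a GST tag were expressed in E. coli and applied for 1 h, at about 25 μg on average, to an Agilent 4 × 180k array. The array held primer-extended double-stranded 36-bp intergenic genomic probes together with negative controls, and binding took place in 1× PBS with 1% milk, 0.2 mg/ml BSA, 0.5% salmon testes DNA and 0.03% Triton X-100. An Alexa488 anti-GST antibody detected bound protein, and the array was scanned at 488 nm. Binding intensity is taken as the highest Masliner-normalised natural-log median intensity across replicate spots of either probe orientation.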
row,Sequence,gcPBM binding intensity (ln)
1,TTTGGCTAGTCAAGTTGTACAAAAAAAAAAAAAAAA [XGTACX_site8382],8.58
2,CAGATAGACTTATATGCATGCATTCACATACCAACA [TGCATGCA_site163],9.27
3,ATCCTACTATGTTATACACACAATTACTTTTTTCTC [CACACA_site3712],9.86
4,AAAAAAAAAAGACACACACACAAAATAAACAAACAA [CACACA_site7308],10.3
5,TAATTTCTTATGTATTGTACAAATAATGTATGATAT [XGTACX_site270],9.2
6,TACATAAATTAAAACACACACACACTAATAAAAAAA [CACACA_site8712],10.1
7,CATATTAAAAATACATGTACATATATATTTAATATA [XGTACX_site8580],9.08
8,AAAAAAAAAAAAAACATACACACAAATATATACATA [CACACA_site4010],9.67
9,AAATATAAATGGTAATACACATACACACACACATAC [XGTACX_negctrl_site459],10.2
10,TACATACATACATACACACACACATATAAATACATA [CACACA_site4626],10.2
11,TAATATGAAATGTGTACACACGCACCCACAAAAAAA [CACACA_site8949],9.74
12,CATATATAAATATATACACACATACATACATACATA [CACACA_site5988],9.67
13,TTTATTTTATCATTTGCACACGCACCCAGACATAAA [CACACA_site4347],9.39
14,AAAGAAGGTAAACACACACACACACCGACAAAAAAA [CACACA_site9255],10.3
15,TATTTTCTCTTAAAAAGTACTCATATATACATTTAT [XGTACX_site7748],9.07
16,AAAAAAAAAAAACACACACACAAATACAAATGGTAA [CACACA_site1720],10.1
17,ATAATTAACAAATACACACACACACGCCCACAAAAA [CACACA_site6389],10.2
18,AACATACACATATACACACACACATATATACCTATA [CACACA_site6643],10.4
19,TACAATGAAAAAATAACATGCAATTATATTTCTCTT [TGCATGCA_site833],9.17
20,CACACGCACGGACACACACACATATAAAATCTATAT [CACACA_site6428],9.91
21,CACCCATAGAAACACACACACGCATAAAAAAAAAAA [CACACA_site1513],9.71
22,AAATTTGGCAAACACACACACACACCCACACCCACA [CACACA_site8095],10.2
23,TATAAAAATATATGCACACAAATAAAAAATTATATA [CACACA_site3629],9.44
24,AATGACAACCTTGTCACACATATATATATATATATA [CACACA_site5977],9.17

row,Sequence,gcPBM binding intensity (ln)
1,CACCCATAAATATACACACGCACAACACAAAATAAA [CACACA_site2903],9.73
2,CCTATAAATGCATTCACACATATATATTTATATTAT [CACACA_site6086],9.26
3,GTATAATAGAAACACACACACACACCCAAAAAAAAA [CACACA_site2010],10.3
4,AAAGAAAGAAAGAATACACACACACCGATATATATA [CACACA_site9246],10.2
5,TCAAATAATTTGTTGACACACACACCCACATACATA [CACACA_site8717],9.85
6,AATAGAGTTGAATGCACACATACAAATTTTTAGTTT [CACACA_site3564],9.33
7,ATTTAGAAAAAATATACACACAGCCTAAACATGCAT [CACACA_site4067],9.64
8,TGGGAATAAAAACACACACACACACCGATATATATA [CACACA_site5875],10.3
9,GAAATGGGTAAACATACACACACACCGATATATATA [CACACA_site8610],9.93
10,TACTTACAGATAATAACACACAAGAAAAAAATAAAA [CACACA_site4716],9.8
11,TATAAATATACAAACACACATACAAACATATATATA [CACACA_site1120],9.91
12,CGCGCACACGGACACACACACACACGGATATAAATA [CACACA_site7102],10.2
13,TATATAAATAAACACACACACACCTTATAATTATTA [CACACA_site9345],9.93
14,AGTAACTAATTAAATGCATGTCGATATATATTATAT [TGCATGCA_site1038],9.35
15,CCATAAAAAGGATACACACACACACCGACATATATA [CACACA_site4653],10.2
16,TATATATATGTATATGTGCACAGTTTTCTTATTAAA [GTGCAC_site9990],9.24
17,CATATATATATATATACACACATATATATTTTCTTT [CACACA_site1457],9.46
18,TACAATTTATGACACACACACAATAATACCTATATA [CACACA_site6704],9.95
19,TGTGTCAAGTTTAATAAACGCATATAATATATATGA [CACACA_negctrl_site607],8.93
20,ATATATTTTATTCCTATATATATATATATATATATA [GTGCAC_negctrl_site556],9.27
21,ATAAAATGAACAAACACACACACATATATTTATATA [CACACA_site7181],10.1
22,ACCCATAAAAAGGATACACACACACCCACCCATATA [CACACA_site8205],10.4
23,ATTTTTGTAAATACATGTACATATATATGCATATCC [XGTACX_site6353],9.49
24,TATTTTATACATATTTTACACACTAATATATACATA [CACACA_site7998],9.42

row,Sequence,gcPBM binding intensity (ln)
1,AAAAAAAAAAAAAACACACACACACGCAGATATATA [CACACA_site6672],10.1
2,TATTAATATATAGTAGTGCAATAAAGATATACTGAA,9.39
3,GTAAGAAACAGACACACACACATATAAATATAAATA [CACACA_site6515],10.1
4,TATATAAATAGACACACACACATATAAATATAAATA [CACACA_site6503],10.1
5,AAACCGTGGGAGCACACACACACACGCGCACATATA [CACACA_site6288],10.1
6,TGGGAGCACAGACACACACACACACCGATATATATA [CACACA_site8001],10.2
7,AAAAAAAAAAAAAATACACACACACCGATATATATA [CACACA_site8142],10.1
8,AAAAAAAAAAAACACACACACACACCGAAATATATA [CACACA_site4261],10.2
9,TTTTTTTTTTTTTTTGGTACACATTTTGGTTAATGG [XGTACX_site5109],9.06
10,TTTTTAAAAAAAAATAGAGAGTCAAAGTATGTGGCG [CACACA_negctrl_site194],9.32
11,ATATAATTATATTCCATACACACATATATTTAAAGG [CACACA_site2958],9.42
12,CACAAAAAGAAACACACACACATATATATATATATA [CACACA_site999],9.73
13,TATTGCCCTTGACACACACACATATAAATAAATATA [CACACA_site7220],9.84
14,GGGGGGAGGGTGAATACACACGTAATAATCATAAAC [CACACA_site8502],10.3
15,AATAGAACTATTACACGTACAGAACATGAATTAGTT [XGTACX_site7518],9.36
16,AAAAAAAAAAAACATACACACACATATATATATATA [CACACA_site8452],9.9
17,TATATAAATAGACACACACACACCTTATAATTACTA [CACACA_site7828],10
18,TATAAGAGAATATATACACACAAAAATAAATACAGT [CACACA_site5000],10.3
19,TTTTGTTATATTCAATATTTATATATTATAAATATA [CACACA_negctrl_site1705],9.11
20,CAATATAAAAAACACACACACAAACATATATTTATA [CACACA_site3703],10.1
21,CTAGCAAATACATACACACACACACCGATACATATA [CACACA_site9164],10.2
22,AACATAATAAAAATGGATATAATTCAAAGTTTGTAA [TGCATGCA_negctrl_site529],9.25
23,AAATAAATAATAAATAAATAAATAAAATACCAAATA [GTGCAC_negctrl_site620],9.6
24,GAATATTAAACAAACACACACACATATATATATATA [CACACA_site3382],9.78

row,Sequence,gcPBM binding intensity (ln)
1,TATACAATATATATAACACACATATTTATATAAAAT [CACACA_site5061],9.57
2,TACATACACAGACACACACACATATAAATATAAATA [CACACA_site7641],9.95
3,ATGGTAGTGATTAAAAGTACACGTAATTGTAAAAAT [XGTACX_site387],9.45
4,ATATATATATATTATGTGCGCATATACCATTTTAAT [GTGCAC_site9575],9.32
5,ACCCATATAATATATACACACATATATATATATATA [CACACA_site4731],9.52
6,ATATTATTATTAGTTTCACACATTTAATGAAACTAA [CACACA_site5677],9.03
7,CACAGACACGGACACACACACATATATATATATATA [CACACA_site5248],9.86
8,TTGGTTATACAACACATGCACACGTAAATAAATATT [CACACA_site3841],9.38
9,ATAAAAAAAGGACACACACACATATATATATATATA [CACACA_site5662],9.93
10,TATACACATAGACACACACACATACACGCACATACA [CACACA_site6908],10.1
11,TGAAAAAAGAAAAATACACACATATAACATAATATA [CACACA_site7126],9.83
12,AATTAACAAAAACACACACACACACCCACAAAAAAA [CACACA_site517],10.1
13,TATACGTATACCTATACACACATATATATATATATA [CACACA_site1273],9.49
14,TAAAAAAAAATATATAAACACACATATTTATATACA [CACACA_site8469],9.36
15,AACAAATACAGACACACACACACACCCAAAAAAAAA [CACACA_site515],9.99
16,AAAAAAAAAAGACACACACACAAAAAAAGATATATA [CACACA_site6645],10.2
17,ATAATATGAAATATAACACACATATATAAAAACATT [CACACA_site866],9.72
18,TGTAAGAAATTGAGCGCACACATACATCTGTGGGAT [CACACA_site4945],9.55
19,AAAACAAATAGACACGCACACAAAAAAAAAAAAAAA [CACACA_site801],9.33
20,CTATAAATGAATGTTTGTACTTAATAATAAAAGAAA [XGTACX_site3170],9.06
21,TATAAAATACTGTATCGATGGGGGAGGGCGCAGGGG [TGCATGCA_negctrl_site250],11
